Most compounds without a hit are left out; they make up all but 12% or so of the library.
G9a block: qHTS Assay for Inhibitors of Histone Lysine Methyltransferase G9a. 8.8% of 350,000 active. G9a H3K9 monomethylation, AlphaScreen, 2 h. AID 504332, 2011. Potency, µM (series often up to 102 µM), for inactives: top-dose activity, negative = inhibition, most hits filed as inhibitors; also: % is scaled to controls: 0 for no effect and ±100 for the full control effect; nearly all actives have a fitted effect of over 75% in size
Target sequence (Q96KQ7 913-1193 limits assumed): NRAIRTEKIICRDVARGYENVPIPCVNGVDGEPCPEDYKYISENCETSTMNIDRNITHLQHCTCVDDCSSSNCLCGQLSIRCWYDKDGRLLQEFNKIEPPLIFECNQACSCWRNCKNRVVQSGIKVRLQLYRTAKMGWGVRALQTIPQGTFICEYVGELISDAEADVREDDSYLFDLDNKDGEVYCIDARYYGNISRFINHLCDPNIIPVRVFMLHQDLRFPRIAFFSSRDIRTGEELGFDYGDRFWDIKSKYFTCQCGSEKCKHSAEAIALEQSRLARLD
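Methyltransferase reactions run at room temperature for 2 h (20 nM enzyme, 500 nM biotin-H3K9 peptide, 20 uM SAM) after a 15 min compound preincubation; product detected by AlphaScreen beads and anti-H3K9me1 antibody.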
JMJD2A Tudor: qHTS Assay for Inhibitors of JMJD2A-Tudor Domain; AlphaScreen JMJD2A-Tudor / H3K4me3 peptide binding; Lysine-specific demethylase 4A (Homo sapiens), O75164; 4.4% of 390,000 active; Potency, µM (titrated, usually from 114 µM), for the others: at the top dose activity change, negative = inhibition, most hits filed as inhibitors; also: % is scaled to controls: 0 for no effect and ±100 for the full control effect; nearly all actives have a fitted effect of over 50% in size
HP1b chromo inh: HTS for Inhibitors of HP1-beta Chromodomain Interactions with Methylated Histone Tails; Chromobox protein homolog 1 (Homo sapiens), P83916; AlphaScreen HP1-beta / biotin-H3K9me3 peptide binding; Potency, µM (titrated, usually from 114 µM), without a hit: top-dose activity change, negative = inhibition, usual class: inhibitors; 0.56% of 390,000 active; AID 540317, 2011; also: nearly all actives have a fitted effect of over 70% in size
Target sequence (P83916 whole entry, looked up): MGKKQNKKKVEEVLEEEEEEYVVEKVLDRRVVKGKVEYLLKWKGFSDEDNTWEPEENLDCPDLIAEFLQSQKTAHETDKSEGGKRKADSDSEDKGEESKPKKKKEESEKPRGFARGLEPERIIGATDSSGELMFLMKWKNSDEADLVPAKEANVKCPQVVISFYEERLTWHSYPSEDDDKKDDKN
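HP1-beta protein (50 nM final) preincubated 30 min at room temperature with biotinylated H3(1-18)K9me3 peptide (50 nM) in PBS pH 7.4, 0.01% Tween-20, then compound added for 30 min. AlphaScreen streptavidin donor/nickel chelate acceptor beads (10 ug/mL final), 30 min dark, luminescence read.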
L3MBTL1 inh: qHTS Assay for the Inhibitors of L3MBTL1 | Lethal(3)malignant brain tumor-like protein 1 (Homo sapiens), Q9Y468 | AlphaScreen L3MBTL1–H3K9me1 peptide binding | Potency, µM (top dose mostly 57.1 µM), for inactives: at the highest dose activity, negative = inhibition, hits mostly inhibitors | 0.66% of 230,000 active | AID 485360, 2010; also: % is scaled to controls: 0 for no effect and ±100 for the full control effect; nearly all actives have a fitted effect of over 60% in size
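Displacement of a biotinylated histone H3(1-15) peptide monomethylated at Lys9 (75 nM) from L3MBTL1 (50 nM) was measured by AlphaScreen after a 30 min room-temperature compound incubation; cefsulodin titration served as intraplate control.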
Sfp inh: qHTS Assay for Inhibitors of Bacillus subtilis Sfp phosphopantetheinyl transferase (PPTase) | 4'-phosphopantetheinyl transferase ffp (Bacillus subtilis), Q9F4F7 | Biochemical Sfp PPTase activity, qHTS | Potency, µM, for inactives: largest response in the series, negative = inhibition, hits mostly inhibitors | 3.5% of 310,000 active;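 also: the enzyme is Sfp with the accession as filed and its product quenches rhodamine fluorescence; 0% = enzyme reaction without inhibitor and -100% = no enzyme wells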
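Compounds were incubated with enzyme (final 15 nM) for 15 min at room temperature before substrate addition started the reaction. Fluorescence at 525 nm excitation, 598 nm emission was recorded immediately and after 30 minutes.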
BAZ2B block: qHTS Assay for Inhibitors of BAZ2B; AID 504333, 2011; Bromodomain adjacent to zinc finger domain protein 2B (Homo sapiens), Q9UIF8; AlphaScreen BAZ2B-H3K14Ac peptide displacement; 4.4% of 360,000 active; Potency, µM (series often up to 114 µM), inactives show at the highest dose activity change, negative = inhibition, usual class: inhibitors; also: % is scaled to controls: 0 for no effect and ±100 for the full control effect; nearly all actives have a fitted effect of over 60% in size
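BAZ2B 50 nM plus b-H3(5-23)K14Ac 50 nM, PBS pH 7.4/0.01% Tween-20, 30 min RT; compound added (max 110 uM), 30 min RT; streptavidin donor/Ni-chelate acceptor beads 10 ug/mL final, 20 min dark; AlphaScreen read.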
The depositor's hits bear a star; ? = inconclusive; . = no result given; [ ] = another dose, or the depositor's remark. Calls follow the shape of the dose curve; as a rule, active = well fitted curve in the direction sought with a large enough effect; inconclusive = small, poorly fitted or top-dose-only effect, or another doubt; inactive = no such curve, though single readings can be large; an effect the other way counts as inactive or inconclusive. Potency is read from the fitted curve at half-maximal effect.

SMILES	G9a block	JMJD2A Tudor	HP1b chromo inh	L3MBTL1 inh	Sfp inh	BAZ2B block
COc1ccccc1NC(=O)N1CC=C(c2c[nH]c3ccccc23)CC1	?	?	-17.1%	.	.	-38.1%
CCCCOC(=O)c1ccc(NC(=O)c2nn(C)cc2Br)cc1	9.7%[59 µM]	6.1%[57.1 µM]	102.7%	11.5%	5.2%	8.0%
O=S1(=O)c2ccccc2N(Cc2ccccc2Cl)c2ccccc21	-12.9%[59 µM]	-15.3%	-2.1%	.	.	-40.4%
O=C(O)c1cc2nc(-c3cccs3)cc(C(F)(F)F)n2n1	70.8µM*	-33.6%	20.1%	-19.1%	3.0%	50.1µM*
O=C1/C(=C/c2cccnc2)SC(=S)N1Cc1ccco1	.	?	-17.5%	.	.	.
Cc1cccc(-c2noc(-c3ccccc3C(=O)NCc3ccco3)n2)c1	?	?	4.7%	-13.5%	39.8µM*	50.1µM*
N#C/C(=C\C1=C(N2CCOCC2)C(=C\c2ccc(Cl)cc2)/CC1)C(=O)Nc1ccccc1F	10µM*	-30.8%	?	-4.3%	-18.1%	25.1µM*
CCOc1ccc(OCCOCCN2CCCC2)cc1	8.91µM*	28.2µM*	-19.7%	2.5%	?	?
Cc1ccccc1NC(=O)c1c(NC(=O)C(C)Oc2cccc(Cl)c2)sc2c1CCCC2 (stereo not given)	?	-12.1%	-16.2%	.	.	-8.6%
O=[N+]([O-])c1ccccc1S(=O)(=O)N1CCN(C2CCCC2)CC1	.	1.78µM*	?	.	-25.8%	79.4µM*
O=C(COC(=O)CCCc1nc2ccccc2s1)NC(=O)NCc1ccco1	?	?	3.9%	-12.9%	4.9%	56.2µM*
C/C=C/c1ccc(OCCCNC(C)CC)c(OC)c1 (stereo not given)	?	1.78µM*	-34.0%	.	56.2µM*	31.6µM*
Cc1c(NC(=O)c2cc([N+](=O)[O-])ccc2N2CCOCC2)cccc1-c1nc2ccccc2o1	0.2%[59 µM]	-24.3%	-0.2%	.	.	-25.4%
Cc1ccc(C(=O)NC(=S)Nc2ccc(N3CCOCC3)cc2)c(C)c1	.	?	?	-13.6%	-7.5%	22.4µM*
COc1ccccc1/C=C/C(=C1/C(=O)N(c2ccccc2)N=C1C)c1ccc(C)cc1	?	2.82µM*	2.51µM*	-10.0%	6.4%	2.82µM*
CC(C)C[C@@H]1NC(=O)[C@H](CO)NC(=O)c2cc([N+](=O)[O-])cc(I)c2OCC[C@@H](C(N)=O)NC1=O	39.8µM*	-9.3%	28.1%	1.7%	32.5%	-31.6%
CC(=O)Oc1ccc(N(C(C)=O)S(=O)(=O)c2ccc(C)cc2C)c2ccccc12	15.1%[59 µM]	-12.0%	?	-2.9%	6.5%	-0.5%
O=C(Cn1c(=O)nc(-c2ccccc2)c2ccccc21)NCCc1ccccc1	4.1%[12.7 µM]	8.3%	45.3%	.	.	0.0%
COCCNC(=O)c1nc2ccccc2s1	-4.5%	0.0%	52.1%	7.4%	6.9%	-27.9%
COC(=O)c1ccc2c(=O)n(CCc3ccc(S(N)(=O)=O)cc3)c(SCC(=O)C(C)(C)C)nc2c1	1.6%[59 µM]	-10.7%	35.7%	.	.	2.2%
Cc1ccc(C)c(NC(=O)CCS(=O)(=O)c2cccc3nsnc23)c1	-35.0%[59 µM]	-6.5%	26.6%	.	.	2.2%
CCCOc1cccc(CN2CCCCC2c2cccnc2)c1 (stereo not given)	44.7µM*	?	35.9%	.	25.7%	?
CSc1nn(Cc2ccc(F)cc2)c(N(C(C)=O)C(C)=O)c1S(=O)(=O)c1ccccc1	-27.5%[59 µM]	-9.6%	26.0%	.	.	1.5%
CN(C(=S)NC(=O)CCCOc1ccc(Cl)cc1Cl)c1ccccc1	?	-5.5%	3.5%	.	50.1µM*	1.0%
Cc1ccc(C(=O)n2nc(C)c(S(=O)(=O)N3CCCCCC3)c2C)cc1	15.7%[59 µM]	55.9%	68.3%[57 µM]	.	.	53.6%

Compound activity deposited in PubChem BioAssay by National Center for Advancing Translational Sciences (NCATS).
